Measurements from PubChem BioAssay AID1159580 (chemical genetic matrix, 2015).
About 2,000 (36%) of roughly 5,500 compounds were called active. Another 18% or so got no clear call; they are omitted. No stated cut-off is given here; in the data, active means normalized growth mostly below about 0.91 (no sharp cut-off); inconclusive means no clear call, values can overlap the other calls; inactive means mostly above about 0.92. This is one part of the list.

Assay: chemical genetic growth profiling, strain panel (AID 1159580);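 further: tested at 20 µM; growth read once vehicle control cultures reached saturation at 30 °C; 1 = growth at the plate median or of vehicle wells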
Settings: growth OD
[1] = S. cerevisiae deletion strains, locus YHR030C, strain SLT2, stronger effect = lower value

Measured: normalized growth

Cc1c(C)c(C)c(S(=O)(=O)Nc2ccccc2N)c(C)c1C
inactive: S. cerevisiae deletion strains, locus YAL013W, strain DEP1, stronger effect = lower value 1.01 | S. cerevisiae deletion strains, locus YBR229C, strain ROT2, stronger effect = lower value 0.993 | S. cerevisiae deletion strains, locus YDL101C, strain DUN1, stronger effect = lower value 1.04 | S. cerevisiae deletion strains, locus YDR150W, strain NUM1, stronger effect = lower value 1.02 | S. cerevisiae deletion strains, locus YEL061C, strain CIN8, stronger effect = lower value 0.959 | S. cerevisiae deletion strains, locus YGR078C, strain PAC10, stronger effect = lower value 1.01 | [1] 1.01 | S. cerevisiae deletion strains, locus YHR087W, strain rtc3, stronger effect = lower value 0.989 | S. cerevisiae deletion strains, locus YJR043C, strain POL32, stronger effect = lower value 1.03 | S. cerevisiae deletion strains, locus YJR075W, strain HOC1, stronger effect = lower value 1.01 | S. cerevisiae deletion strains, locus YKL190W, strain CNB1, stronger effect = lower value 0.994 | S. cerevisiae deletion strains, locus YLR039C, strain RIC1, stronger effect = lower value 0.988 | S. cerevisiae deletion strains, locus YLR058C, strain SHM2 (second series), stronger effect = lower value 0.975 | S. cerevisiae deletion strains, locus YLR085C, strain ARP6, stronger effect = lower value 0.988 | S. cerevisiae deletion strains, locus YLR262C, strain YPT6, stronger effect = lower value 0.981 | S. cerevisiae deletion strains, locus YML094W, strain GIM5, stronger effect = lower value 1 | S. cerevisiae deletion strains, locus YMR219W, strain ESC1, stronger effect = lower value 0.999 | S. cerevisiae deletion strains, locus YMR263W, strain SAP30, stronger effect = lower value 1.01 | S. cerevisiae deletion strains, locus YNL128W, strain TEP1, stronger effect = lower value 0.978 | S. cerevisiae deletion strains, locus YNL153C, strain GIM3, stronger effect = lower value 1.04 | S. cerevisiae deletion strains, locus YNL298W, strain CLA4 (second series), stronger effect = lower value 0.982 | S. cerevisiae deletion strains, locus YNL322C, strain KRE1, stronger effect = lower value 0.996 | S. cerevisiae deletion strains, locus YNR030W, strain Alg12, stronger effect = lower value 0.966 | S. cerevisiae deletion strains, locus YOL006C, strain TOP1, stronger effect = lower value 1.02 | S. cerevisiae deletion strains, locus YPL055C, strain LGE1, stronger effect = lower value 0.991 | S. cerevisiae deletion strains, locus YPL241C, strain CIN2, stronger effect = lower value 0.974 | S. cerevisiae deletion strains, locus YPR135W, strain CTF4, stronger effect = lower value 1.06 | S. cerevisiae strains, strain wild type, stronger effect = lower value 0.975

CCCCCCCCCCCCCCCC(=O)OC[C@H](NC(=O)C(Cl)Cl)[C@H](O)c1ccc([N+](=O)[O-])cc1
active: S. cerevisiae deletion strains, locus YMR058W, strain fet3, stronger effect = lower value 0.88 | S. cerevisiae deletion strains, locus YMR129W, stronger effect = lower value 1.09 [resistant]
inactive: S. cerevisiae deletion strains, locus YAL021C, strain ccr4, stronger effect = lower value 0.986 | S. cerevisiae deletion strains, locus YAL026C, strain drs2, stronger effect = lower value 0.995 | S. cerevisiae deletion strains, locus YAL030W, strain snc1, stronger effect = lower value 1.04 | S. cerevisiae deletion strains, locus YBL061C, strain skt5, stronger effect = lower value 1.02 | S. cerevisiae deletion strains, locus YBR009C, strain hhf1, stronger effect = lower value 1.02 | S. cerevisiae deletion strains, locus YBR023C, strain chs3, stronger effect = lower value 1.01 | S. cerevisiae deletion strains, locus YBR171W, strain sec66, stronger effect = lower value 1.06 | S. cerevisiae deletion strains, locus YBR231C, strain swc5, stronger effect = lower value 1.01 | S. cerevisiae deletion strains, locus YBR279W, strain paf1, stronger effect = lower value 1.02 | S. cerevisiae deletion strains, locus YCL011C, strain gbp2, stronger effect = lower value 1.03 | S. cerevisiae deletion strains, locus YCL016C, strain dcc1, stronger effect = lower value 1 | S. cerevisiae deletion strains, locus YCL069W, strain vba3, stronger effect = lower value 1.04 | S. cerevisiae deletion strains, locus YCR088W, strain abp1, stronger effect = lower value 1.04 | S. cerevisiae deletion strains, locus YDL005C, strain med2, stronger effect = lower value 1.05 | S. cerevisiae deletion strains, locus YDL040C, strain nat1, stronger effect = lower value 1.01 | S. cerevisiae deletion strains, locus YDR001C, strain nth1, stronger effect = lower value 1.03 | S. cerevisiae deletion strains, locus YDR069C, strain doa4, stronger effect = lower value 0.973 | S. cerevisiae deletion strains, locus YDR137W, strain rgp1, stronger effect = lower value 1.01 | S. cerevisiae deletion strains, locus YDR159W, strain sac3, stronger effect = lower value 1.03 | S. cerevisiae deletion strains, locus YDR195W, strain ref2 1.05 | S. cerevisiae deletion strains, locus YDR297W, strain sur2, stronger effect = lower value 1.03 | S. cerevisiae deletion strains, locus YDR334W, strain swr1, stronger effect = lower value 1.03 | S. cerevisiae deletion strains, locus YDR335W, strain msn5, stronger effect = lower value 1.02 | S. cerevisiae deletion strains, locus YDR392W, strain spt3, stronger effect = lower value 1.03 | S. cerevisiae deletion strains, locus YEL003W, strain gim4, stronger effect = lower value 1.04 | S. cerevisiae deletion strains, locus YEL037C, strain rad23, stronger effect = lower value 1.03 | S. cerevisiae deletion strains, locus YEL061C, strain CIN8 (second series), stronger effect = lower value 1.04 | S. cerevisiae deletion strains, locus YER015W, strain faa2, stronger effect = lower value 1 | S. cerevisiae deletion strains, locus YER016W, strain bim1, stronger effect = lower value 1.02 | S. cerevisiae deletion strains, locus YER111C, strain swi4, stronger effect = lower value 1.02 | S. cerevisiae deletion strains, locus YER155C, strain BEM2 (second series), stronger effect = lower value 1.03 | S. cerevisiae deletion strains, locus YFR010W, strain ubp6, stronger effect = lower value 1.01 | S. cerevisiae deletion strains, locus YGL167C, strain pmr1, stronger effect = lower value 1.03 | S. cerevisiae deletion strains, locus YGL173C, strain kem1, stronger effect = lower value 1.05 | S. cerevisiae deletion strains, locus YGL227W, strain vid30, stronger effect = lower value 1.04 | S. cerevisiae deletion strains, locus YGL240W, strain doc1, stronger effect = lower value 1.07 | S. cerevisiae deletion strains, locus YGL253W, strain hxk2, stronger effect = lower value 1.01 | S. cerevisiae deletion strains, locus YHR013C, strain ard1, stronger effect = lower value 1.07 | S. cerevisiae deletion strains, locus YHR027C, strain rpn1, stronger effect = lower value 0.992 | [1] 0.97 | S. cerevisiae deletion strains, locus YHR079C, strain IRE1, stronger effect = lower value 0.985 | S. cerevisiae deletion strains, locus YHR142W, strain chs7, stronger effect = lower value 1.05 | S. cerevisiae deletion strains, locus YJL092W, strain hpr5, stronger effect = lower value 1.04 | S. cerevisiae deletion strains, locus YJL095W, strain BCK1 (second series), stronger effect = lower value 1.05 | S. cerevisiae deletion strains, locus YJL095W, strain BCK1, stronger effect = lower value 0.998 | S. cerevisiae deletion strains, locus YJL115W, strain asf1, stronger effect = lower value 1.05 | S. cerevisiae deletion strains, locus YJL129C, strain trk1, stronger effect = lower value 1.09 | S. cerevisiae deletion strains, locus YJL154C, strain vps35, stronger effect = lower value 1.03 | S. cerevisiae deletion strains, locus YJL164C, strain tpk1, stronger effect = lower value 1.04 | S. cerevisiae deletion strains, locus YJL166W, strain qcr8, stronger effect = lower value 1.03 | S. cerevisiae deletion strains, locus YJL187C, strain SWE1, stronger effect = lower value 1.05 | S. cerevisiae deletion strains, locus YJR066W, strain TOR1, stronger effect = lower value 0.984 | S. cerevisiae deletion strains, locus YKL160W, strain elf1, stronger effect = lower value 1.02 | S. cerevisiae deletion strains, locus YKR026C, strain gcn3, stronger effect = lower value 1.03 | S. cerevisiae deletion strains, locus YKR091W, strain srl3, stronger effect = lower value 1.02 | S. cerevisiae deletion strains, locus YLL001W, strain dnm1, stronger effect = lower value 1.02 | S. cerevisiae deletion strains, locus YLL026W, stronger effect = lower value 1 | S. cerevisiae deletion strains, locus YLL041C, strain sdh2, stronger effect = lower value 1.02 | S. cerevisiae deletion strains, locus YLR027C, strain aat2, stronger effect = lower value 1.02 | S. cerevisiae deletion strains, locus YLR113W, strain HOG1, stronger effect = lower value 0.975 | S. cerevisiae deletion strains, locus YLR221C, strain rsa3, stronger effect = lower value 1.02 | S. cerevisiae deletion strains, locus YLR258W, strain gsy2, stronger effect = lower value 1.03 | S. cerevisiae deletion strains, locus YLR262C, strain YPT6 (second series), stronger effect = lower value 1.03 | S. cerevisiae deletion strains, locus YLR320W, strain mms22, stronger effect = lower value 1.01 | S. cerevisiae deletion strains, locus YLR342W, strain FKS1, stronger effect = lower value 1.01 | S. cerevisiae deletion strains, locus YLR357W, strain rsc2, stronger effect = lower value 1.03 | S. cerevisiae deletion strains, locus YLR370C, strain arc18, stronger effect = lower value 1.04 | S. cerevisiae deletion strains, locus YLR384C, strain iki3, stronger effect = lower value 1.02 | S. cerevisiae deletion strains, locus YML120C, strain ndi1, stronger effect = lower value 1.01 | S. cerevisiae deletion strains, locus YMR125W, strain sto1, stronger effect = lower value 1.06 | S. cerevisiae deletion strains, locus YMR205C, strain PFK2, stronger effect = lower value 1.04 | S. cerevisiae deletion strains, locus YMR231W, strain pep5, stronger effect = lower value 1.03 | S. cerevisiae deletion strains, locus YNL071W, strain lat1, stronger effect = lower value 0.986 | S. cerevisiae deletion strains, locus YNL183C, strain NPR1, stronger effect = lower value 0.927 | S. cerevisiae deletion strains, locus YNL209W, strain ssb2, stronger effect = lower value 0.995 | S. cerevisiae deletion strains, locus YNL248C, strain rpa49, stronger effect = lower value 1.04 | S. cerevisiae deletion strains, locus YNL322C, strain KRE1 (second series), stronger effect = lower value 1.05 | S. cerevisiae deletion strains, locus YNR049C, strain mso1, stronger effect = lower value 1.04 | S. cerevisiae deletion strains, locus YOR001W, strain rrp6, stronger effect = lower value 1.03 | S. cerevisiae deletion strains, locus YOR070C, strain gyp1, stronger effect = lower value 1.03 | S. cerevisiae deletion strains, locus YOR080W, strain dia2, stronger effect = lower value 1.03 | S. cerevisiae deletion strains, locus YOR083W, strain WHI5, stronger effect = lower value 1 | S. cerevisiae deletion strains, locus YOR106W, strain vam3, stronger effect = lower value 1.02 | S. cerevisiae deletion strains, locus YOR231W, strain MKK1, stronger effect = lower value 0.997 | S. cerevisiae deletion strains, locus YOR265W, strain rbl2, stronger effect = lower value 1.02 | S. cerevisiae deletion strains, locus YOR270C, strain vph1, stronger effect = lower value 1 | S. cerevisiae deletion strains, locus YOR290C, strain snf2, stronger effect = lower value 0.999 | S. cerevisiae deletion strains, locus YPL051W, strain arl3, stronger effect = lower value 0.999 | S. cerevisiae deletion strains, locus YPL078C, strain atp4, stronger effect = lower value 1.04 | S. cerevisiae deletion strains, locus YPL106C, strain sse1, stronger effect = lower value 1.08 | S. cerevisiae deletion strains, locus YPL240C, strain hsp82, stronger effect = lower value 1.05 | S. cerevisiae deletion strains, locus YPL256C, strain CLN2, stronger effect = lower value 1.01
